Assay results from PubChem BioAssay AID1159580 (chemical genetic matrix, 2015).
Among all 5,500 compounds or so, about 2,000 (36%) were called active. Roughly 18% stayed inconclusive and do not appear here. Rule as the data show it: active = normalized growth mostly below about 0.91 (no sharp cut-off); inconclusive = no clear call, values can overlap the other calls; inactive = mostly above about 0.92. The list shows a part of the results.

Assay: chemical genetic growth profiling, strain panel (AID 1159580);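 also: tested at 20 µM; growth read once vehicle control cultures reached saturation at 30 °C; 1 = growth at the plate median or of vehicle wells; lower values mean less growth of the strain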
Conditions: growth OD

Measured: normalized growth

Cc1ccccc1OCC(O)CO (stereo not given)
inactive: S. cerevisiae deletion strains, locus YJR066W, strain TOR1, active compounds read low 0.913 | S. cerevisiae deletion strains, locus YJR075W, strain HOC1, active compounds read low 1.04 | S. cerevisiae deletion strains, locus YKL009W, strain mrt4, active compounds read low 0.987 | S. cerevisiae deletion strains, locus YKL068W, active compounds read low 0.996 | S. cerevisiae deletion strains, locus YKL085W, strain MDH1 (second series), active compounds read low 1.04 | S. cerevisiae deletion strains, locus YKL085W, strain MDH1, active compounds read low 1.04 | S. cerevisiae deletion strains, locus YKL160W, strain elf1, active compounds read low 0.986 | S. cerevisiae deletion strains, locus YKL190W, strain CNB1, active compounds read low 1.01 | S. cerevisiae deletion strains, locus YKR001C, strain vps1, active compounds read low 0.991 | S. cerevisiae deletion strains, locus YKR026C, strain gcn3, active compounds read low 0.928 | S. cerevisiae deletion strains, locus YKR091W, strain srl3, active compounds read low 0.984 | S. cerevisiae deletion strains, locus YLL001W, strain dnm1, active compounds read low 0.985 | S. cerevisiae deletion strains, locus YLL026W, active compounds read low 0.983 | S. cerevisiae deletion strains, locus YLL041C, strain sdh2, active compounds read low 0.985 | S. cerevisiae deletion strains, locus YLR027C, strain aat2, active compounds read low 0.957 | S. cerevisiae deletion strains, locus YLR039C, strain RIC1, active compounds read low 1.02 | S. cerevisiae deletion strains, locus YLR058C, strain SHM2, active compounds read low 1.02 | S. cerevisiae deletion strains, locus YLR102C, strain apc9, active compounds read low 0.991 | S. cerevisiae deletion strains, locus YLR113W, strain HOG1, active compounds read low 0.971 | S. cerevisiae deletion strains, locus YLR221C, strain rsa3, active compounds read low 0.982 | S. cerevisiae deletion strains, locus YLR258W, strain gsy2, active compounds read low 0.98 | S. cerevisiae deletion strains, locus YLR262C, strain YPT6 (second series), active compounds read low 0.973 | S. cerevisiae deletion strains, locus YLR262C, strain YPT6, active compounds read low 1.02 | S. cerevisiae deletion strains, locus YLR268W, strain sec22, active compounds read low 0.996 | S. cerevisiae deletion strains, locus YLR320W, strain mms22, active compounds read low 0.964 | S. cerevisiae deletion strains, locus YLR330W, strain CHS5, active compounds read low 1.01 | S. cerevisiae deletion strains, locus YLR342W, strain FKS1 (second series), active compounds read low 1.04 | S. cerevisiae deletion strains, locus YLR342W, strain FKS1, active compounds read low 0.966 | S. cerevisiae deletion strains, locus YLR357W, strain rsc2, active compounds read low 0.982 | S. cerevisiae deletion strains, locus YLR370C, strain arc18, active compounds read low 0.979 | S. cerevisiae deletion strains, locus YLR371W, strain rom2, active compounds read low 0.992 | S. cerevisiae deletion strains, locus YLR384C, strain iki3, active compounds read low 0.992 | S. cerevisiae deletion strains, locus YLR418C, strain cdc73, active compounds read low 1.01 | S. cerevisiae deletion strains, locus YML016C, strain PPZ1, active compounds read low 1.02 | S. cerevisiae deletion strains, locus YML032C, strain rad52, active compounds read low 0.992 | S. cerevisiae deletion strains, locus YML120C, strain ndi1, active compounds read low 0.965 | S. cerevisiae deletion strains, locus YML124C, strain tub3, active compounds read low 0.993 | S. cerevisiae deletion strains, locus YMR058W, strain fet3, active compounds read low 0.98 | S. cerevisiae deletion strains, locus YMR078C, strain ctf18, active compounds read low 0.995 | S. cerevisiae deletion strains, locus YMR125W, strain sto1, active compounds read low 0.953 | S. cerevisiae deletion strains, locus YMR129W, active compounds read low 0.99 | S. cerevisiae deletion strains, locus YMR205C, strain PFK2, active compounds read low 0.975 | S. cerevisiae deletion strains, locus YMR223W, strain ubp8, active compounds read low 0.991 | S. cerevisiae deletion strains, locus YMR231W, strain pep5, active compounds read low 0.988 | S. cerevisiae deletion strains, locus YMR263W, strain SAP30, active compounds read low 1.03 | S. cerevisiae deletion strains, locus YMR307W, strain GAS1, active compounds read low 1.09 | S. cerevisiae deletion strains, locus YNL067W, strain RPL9B, active compounds read low 1.03 | S. cerevisiae deletion strains, locus YNL071W, strain lat1, active compounds read low 0.977 | S. cerevisiae deletion strains, locus YNL183C, strain NPR1, active compounds read low 0.919 | S. cerevisiae deletion strains, locus YNL209W, strain ssb2, active compounds read low 0.984 | S. cerevisiae deletion strains, locus YNL233W, strain BNI4, active compounds read low 1.04 | S. cerevisiae deletion strains, locus YNL248C, strain rpa49, active compounds read low 0.977 | S. cerevisiae deletion strains, locus YNL250W, strain rad50, active compounds read low 0.995 | S. cerevisiae deletion strains, locus YNL271C, strain bni1, active compounds read low 0.989 | S. cerevisiae deletion strains, locus YNL298W, strain CLA4, active compounds read low 0.993 | S. cerevisiae deletion strains, locus YNL307C, strain MCK1, active compounds read low 0.994 | S. cerevisiae deletion strains, locus YNL322C, strain KRE1 (second series), active compounds read low 0.979 | S. cerevisiae deletion strains, locus YNL322C, strain KRE1, active compounds read low 1.01 | S. cerevisiae deletion strains, locus YNR049C, strain mso1, active compounds read low 0.955 | S. cerevisiae deletion strains, locus YNR052C, strain pop2, active compounds read low 0.991 | S. cerevisiae deletion strains, locus YOL006C, strain TOP1, active compounds read low 1.11 | S. cerevisiae deletion strains, locus YOL012C, strain htz1 0.987 | S. cerevisiae deletion strains, locus YOL147C, strain pex11, active compounds read low 0.992 | S. cerevisiae deletion strains, locus YOR001W, strain rrp6, active compounds read low 0.963 | S. cerevisiae deletion strains, locus YOR061W, strain CKA2, active compounds read low 1.02 | S. cerevisiae deletion strains, locus YOR069W, strain VPS5, active compounds read low 1.01 | S. cerevisiae deletion strains, locus YOR070C, strain gyp1, active compounds read low 0.969 | S. cerevisiae deletion strains, locus YOR080W, strain dia2, active compounds read low 0.968 | S. cerevisiae deletion strains, locus YOR083W, strain WHI5, active compounds read low 0.967 | S. cerevisiae deletion strains, locus YOR106W, strain vam3, active compounds read low 0.96 | S. cerevisiae deletion strains, locus YOR136W, strain idh2, active compounds read low 0.998 | S. cerevisiae deletion strains, locus YOR144C, strain elg1, active compounds read low 0.99 | S. cerevisiae deletion strains, locus YOR184W, strain ser1, active compounds read low 1.01 | S. cerevisiae deletion strains, locus YOR231W, strain MKK1, active compounds read low 0.974 | S. cerevisiae deletion strains, locus YOR265W, strain rbl2, active compounds read low 0.968 | S. cerevisiae deletion strains, locus YOR270C, strain vph1, active compounds read low 0.911 | S. cerevisiae deletion strains, locus YOR290C, strain snf2, active compounds read low 0.969 | S. cerevisiae deletion strains, locus YOR316C, strain cot1, active compounds read low 0.992 | S. cerevisiae deletion strains, locus YPL051W, strain arl3, active compounds read low 0.981 | S. cerevisiae deletion strains, locus YPL055C, strain LGE1, active compounds read low 1.07 | S. cerevisiae deletion strains, locus YPL078C, strain atp4, active compounds read low 0.971 | S. cerevisiae deletion strains, locus YPL106C, strain sse1, active compounds read low 0.958 | S. cerevisiae deletion strains, locus YPL240C, strain hsp82, active compounds read low 0.992 | S. cerevisiae deletion strains, locus YPL256C, strain CLN2, active compounds read low 0.974 | S. cerevisiae deletion strains, locus YPR119W, strain clb2, active compounds read low 0.997 | S. cerevisiae deletion strains, locus YPR141C, strain kar3, active compounds read low 0.989 | S. cerevisiae deletion strains, locus YPR163C, strain tif3, active compounds read low 0.991 | S. cerevisiae deletion strains, locus YPR167C, strain met16, active compounds read low 0.998 | S. cerevisiae deletion strains, strain wtn01, active compounds read low 1 | S. cerevisiae strains, strain wild type, active compounds read low 1.02
